Assay results from the supplement of paper PMC3334620.
In all, about 33,000 sequences were measured (“E-score (-0.5 to 0.5)”: median about -0.0059, highest 2% from about 0.26 on). The list comes from a sample in which the highest values are over-represented; it also holds similar and randomly drawn sequences.

molecular target: T1, Cin5 (UniProt P40917); experiment: PBM E-score (8-mer binding enrichment) (E-score (-0.5 to 0.5)); higher = stronger / more preferred TF binding; details: protein concentration: 100 nM; construct: GST-full length
T1 sequence: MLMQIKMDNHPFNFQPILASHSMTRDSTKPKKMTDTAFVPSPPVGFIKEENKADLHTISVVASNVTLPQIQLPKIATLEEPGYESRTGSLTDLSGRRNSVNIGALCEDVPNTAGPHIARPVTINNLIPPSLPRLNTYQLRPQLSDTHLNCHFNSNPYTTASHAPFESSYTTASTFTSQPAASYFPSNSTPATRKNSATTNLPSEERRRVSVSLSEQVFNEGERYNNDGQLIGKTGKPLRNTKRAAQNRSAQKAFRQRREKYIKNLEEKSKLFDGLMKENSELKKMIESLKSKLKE
Procedure, shortened: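 E-scores (a modified Wilcoxon-Mann-Whitney statistic) were assigned by the Universal PBM Analysis Suite to every ungapped eight-base word pooled with its reverse complement. The input came from universal all-10-mer Agilent arrays made double-stranded by primer extension and probed with GST-tagged yeast transcription factors at about 100-200 nM. Fluorescent anti-GST detected bound protein, and masliner normalised the scans.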

Sequence	PBM E-score
GCGTATTA	0.0794
AACAGACT	0.138
ACGTCGAT	0.105
CAAGACGA	-0.0306
GATCGTAA	0.116
CCGTAAGA	-0.122
ATGTCAGA	0.114
CGTAGATA	0.0684
AGTCAACT	-0.157
AAGTCAGA	0.0006
CCACATAG	-0.0996
AACGTAAA	0.21
CCATAAAA	0.0525
AAATATTG	0.222
AACTGGGA	-0.0428
GTGGGAAC	-0.144
GACCCATA	0.222
AAATCCAT	0.312
GCATAAAC	0.115
TACTATAA	0.333
AGATAACT	0.159
AATGTAAA	0.19
CTGGGACC	-0.316
GATTACGA	0.434
AATACAAT	0.154
CCACTTAC	0.303

Sequence	PBM E-score
ACGAACGG	0.0374
ATCACATA	0.291
GTATAAAA	0.26
TTAATTAA	0.183
ATCGTAAT	0.385
TATTAATA	0.297
ATAATAAC	0.206
ATCCAACA	0.0603
AAGATGGA	0.109
CTTAAGAA	0.0235
ATATCGCC	0.0352
ATGTCATC	0.142
AATTCGCG	0.0954
ATATATTG	0.088
CGGACCCC	-0.295
ATCTCGCA	0.00313
GCTGTTCC	-0.0338
GAAGCTTA	0.171
CACTCGGG	-0.117
CATGGTAA	0.0768
ATACTCAG	0.258
AATTATGT	0.304
CGGAATGA	0.146
ATACCATG	0.0359
CACTGCAG	-0.0359
AAATTATT	0.183

Sequence	PBM E-score
ATTATGTG	0.345
TCAGGCAA	-0.0467
TCGAGTCA	-0.0465
AACGCGCG	0.276
AACAATTG	0.0983
GACCACTA	0.171
CATCCCGA	0.0504
CACGAAGA	0.132
GTAATATA	0.323
AATACATA	0.278
ATTCCACG	0.0808
CGCATGAA	0.116
CAAGTCCG	-0.109
TATCGTAA	0.28
AATTACAG	0.107
CGAACAAG	-0.0215
CATACTGA	0.155
CCTGGACG	-0.179
ATTATCAC	0.234
ACGTAATG	0.334
CACACACA	0.0837
CCTGCAGG	-0.134
CCAATATA	0.0434
GCATAGCA	-0.0462
ACATTATC	0.289
GAACATAA	0.198

Sequence	PBM E-score
ATTGTCGC	0.0313
GTATTAAC	0.00428
GTGTAAGA	0.0309
ACAATTTC	0.139
CATAACAA	0.252
TTAGATAA	0.32
CTGATCGC	0.0487
GCTTACAC	0.391
ACACATAC	0.0411
GCGATTCA	0.0512
GTGCATCA	0.00241
CATAGCAA	0.111
GAATACCA	0.207
TATATAAA	0.283
TAAAATAA	0.141
ATATAATA	0.303
GTGACTAA	0.123
AGGTATAT	0.193
CAACTCTG	-0.112
TAATAATA	0.274
ATAATTAC	0.365
ATCCGGAC	-0.149
GCTTTGTA	0.174
ATTATTTC	0.3
ATAATCCA	0.225
AACTCGAT	0.15

Sequence	PBM E-score
ATTAGATG	0.239
CATAAGCC	0.245
ACATGGCT	-0.0786
CTCAGATC	0.0619
CGGACGAA	0.15
GGCCAACA	-0.0942
GAATTATA	0.101
GAATTCCA	0.173
TAGTAAAA	0.137
AATTCGCT	0.325
AAATATTA	0.315
GTTATGAA	0.159
GAGCGGTA	-0.0453
CTGTGATA	0.0273
ATCTCGCG	0.266
TAAACTAA	0.252
ACATAATG	0.204
TATAGATA	0.176
ATCAAACA	0.274
GCTCTACC	-0.288
CTGTAAGA	-0.00022
ACAGAACA	0.136
AGAAGCGC	0.0405
CAATTACA	0.242
ACTAAGAT	0.2
AATTGTGC	0.124

Sequence	PBM E-score
CTTTATAA	-0.0352
ATTAAATG	0.245
TGACTCCA	-0.17
TCATATAA	0.197
ACCTAAGC	0.327
TATACAAA	0.169
CGATGCGC	0.0485
AACCCTAT	0.107
GTATCAGA	-0.0398
ATATAAAT	0.28
CCCCTCTC	-0.318
CTACGTAA	0.24
ATGAATGA	0.143
AGTTACTC	0.0474
ATGATAGG	-0.0261
GCGCAGAC	-0.178
AAATGAAA	0.266
GGTAAGCA	0.318
ACGGAACA	0.2
GTTAGCTA	0.0147
ATTGCTTG	0.177
GTACGCAA	-0.0571
GTAATAAA	0.2
